High-throughput results deposited in PubChem BioAssay by University of Kansas High Throughput Screening Laboratory.
mHTT CaM bind: mHTT-calmodulin interaction abrogation; 190,000 compounds, 3.6% hits; inhibition, % at 15 µM; P42858; AlphaScreen His-mHTT/GST-CaM binding, luminescence; AID 1671202;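 note: 0% = both proteins with DMSO and 100% = one protein alone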
Pf apPOL block: Pf-apPOL DNA polymerase inhibition; inhibition, % at 10 µM; 210,000 compounds, 0.25% hits; AID 1794808; Recombinant Pf-apPOL, molecular beacon fluorescence, 1.5 h
* marks the source's active call; other numbers are inactive results. Shown is part of a subset that was picked to be rich in hits. Cut-off read from the data, not from the text of the source: active = inhibition above about 50%; inactive = the rest.

`COc1ccccc1NC(=O)N1CCN(C)c2ccccc21` gave mHTT CaM bind 61* and Pf apPOL block 0.
O=C1NN(c2ccc(F)cc2)C(=O)/C1=C/c1cccc([N+](=O)[O-])c1 was read as mHTT CaM bind 13 and Pf apPOL block 1.
For Oc1cccc2ccc(/C=C/c3ccc(F)cc3)nc12 the results were mHTT CaM bind 34 and Pf apPOL block -3.
Cc1ccc(-c2noc(C3CCCN3S(=O)(=O)c3ccc(Br)cc3)n2)cc1 (stereo unspecified) was read as mHTT CaM bind -24 and Pf apPOL block 0.
Screening N/C(=N\OC(=O)N1c2ccccc2Sc2ccccc21)c1ccccn1 returned mHTT CaM bind inactive and Pf apPOL block 0.
For CCCc1c(C(=O)Nc2cc(C(F)(F)F)ccc2Oc2ccsc2C(=O)OC)cnn1-c1ccccc1 the results were Pf apPOL block 2.
For CC(=O)N1CCN(c2nc3c(s2)CC(C(=O)Nc2ccc4c(c2)OCO4)CC3)CC1 (stereo unspecified) the results were mHTT CaM bind 47 and Pf apPOL block -2.
`Cc1nn(S(=O)(=O)c2ccccc2[N+](=O)[O-])c(C)c1Sc1ccccc1` gave mHTT CaM bind 0 and Pf apPOL block -9.
`CCOc1ccc(N2C(=O)c3ccc(F)cc3C2=O)cc1` gave mHTT CaM bind -3 and Pf apPOL block -9.
Screening O=c1sc2c(n1-c1ccccc1)SCC1COc3ccccc3C21 (stereo unspecified) returned mHTT CaM bind 66* and Pf apPOL block -14.
Screening Cc1ccc(C2C(=C(O)c3ccc(OC(C)C)cc3)C(=O)C(=O)N2c2nnc(C)s2)o1 (stereo unspecified) returned mHTT CaM bind 6 and Pf apPOL block -4.
`CCOC(=O)C(C)Oc1ccc2c(c1)OC(=Cc1cccc(Cl)c1)C2=O` (stereo unspecified) gave mHTT CaM bind 11 and Pf apPOL block -3.
For Cc1ccc(-c2cc(-c3ccccc3Cl)[nH]n2)c(O)c1 the results were mHTT CaM bind 65* and Pf apPOL block -3.
Screening COC(=O)C1CN(Cc2ccccc2)CCS(=O)(=O)N1Cc1ccccc1 (stereo unspecified) returned mHTT CaM bind -6 and Pf apPOL block 2.
`COc1cccc(OC)c1OCC(O)CN1CCN(c2cccc(Cl)c2)CC1` (stereo unspecified) gave mHTT CaM bind 53* and Pf apPOL block 1.
For O=C(NCc1cccs1)C1CCN(c2cc(-n3ccnc3)ncn2)CC1 the results were mHTT CaM bind -10 and Pf apPOL block -10.
`COc1ccc(CNC(=O)c2cc3c(n2C)CCN(Cc2ccccc2)C3)cc1` gave mHTT CaM bind 38 and Pf apPOL block -2.
Screening COc1ccc(CNc2ccc(F)c(Cl)c2)c(OC)c1 returned mHTT CaM bind 31 and Pf apPOL block 0.
`COc1ccc(CC(=O)N2CCC3(CC2)CC(=O)c2ccccc2O3)cc1OC` gave mHTT CaM bind 10 and Pf apPOL block -7.
Cc1cc(C)nc(NC(c2ccco2)c2ccc3cccnc3c2O)n1 (stereo unspecified) was read as mHTT CaM bind 100* and Pf apPOL block -3.
For O=C(CSc1cn(CCNC(=O)c2ccccc2F)c2ccccc12)NCc1ccco1 the results were mHTT CaM bind 13 and Pf apPOL block 0.
Screening COc1ccc(OC)c(NC(=O)c2sc3[nH]c(=O)c(C(=O)O)cc3c2N)c1 returned mHTT CaM bind 23 and Pf apPOL block -3.
For CC(C)S(=O)(=O)c1cccc(-c2nnc(NC(=O)c3ccc4c(c3)CCCC4)o2)c1 the results were mHTT CaM bind 51* and Pf apPOL block -18.
`CC(CCc1ccc(O)cc1)Nc1ccc2[nH]ncc2c1` (stereo unspecified) gave mHTT CaM bind 40 and Pf apPOL block 1.
For COc1cc(-c2noc(C)c2/C=C/c2ccc(N)cc2)cc(OC)c1OC the results were mHTT CaM bind 53* and Pf apPOL block -5.
For CCN(CCCNC(=O)c1cn(C)c(=O)c2c1c1ccccc1n2C)c1cccc(C)c1 the results were mHTT CaM bind -1 and Pf apPOL block -2.
Screening O=C1NN(c2ccc(Br)cc2)C(=O)/C1=C/c1cc([N+](=O)[O-])ccc1Cl returned mHTT CaM bind 89* and Pf apPOL block 1.
For O=C(NC1CCCCCCC1)C1c2cccn2CC(=O)N1CCc1ccc(Cl)cc1 (stereo unspecified) the results were mHTT CaM bind -2 and Pf apPOL block 3.
Cc1c(Cl)c(C(F)(F)F)nn1CC(=O)Nc1ccc(Cl)c(Cl)c1 was read as mHTT CaM bind 100* and Pf apPOL block -1.
For CC(C)Sc1ccc(C(F)(F)F)cc1[N+](=O)[O-] the results were Pf apPOL block -31.
For Cc1ccc(N=C2NC(=O)C(CC(=O)Nc3ccccc3)S2)cc1 (stereo unspecified) the results were mHTT CaM bind -4 and Pf apPOL block -4.
CC(C)CCNC(=O)C1(C)CCC(=O)N1Cc1cccs1 (stereo unspecified) was read as mHTT CaM bind -8 and Pf apPOL block 1.
`CC(=O)Nc1ccc2c(c1)OCCO2` gave Pf apPOL block -2.
`COC(=O)c1cnc2nc(C)ccc2c1Nc1cccc(Br)c1` gave mHTT CaM bind 14 and Pf apPOL block -19.
For Cc1ccnc(NC(c2ccc3c(c2)OCO3)c2ccc3cccnc3c2O)c1 (stereo unspecified) the results were mHTT CaM bind 99* and Pf apPOL block 1.
Screening COC(=O)c1ccccc1NC(=O)CCCn1cnc(-c2ccccc2)cc1=O returned mHTT CaM bind -14 and Pf apPOL block -2.
CC1(C)Cc2ccccc2/C(=C/c2ccc3ccccc3n2)N1 was read as mHTT CaM bind 29.
Screening Cc1cc(C)c(S(=O)(=O)n2cnc3ccccc32)c(C)c1 returned mHTT CaM bind -4 and Pf apPOL block -2.
`O=C(NCC1COC2(CCCCC2)O1)c1cc2ccccc2oc1=O` (stereo unspecified) gave mHTT CaM bind -1 and Pf apPOL block -9.
For Cc1ccc(NCc2ccc([N+](=O)[O-])cc2)cc1C the results were mHTT CaM bind 60* and Pf apPOL block -4.
Cc1cccc(NS(=O)(=O)c2cc3c(s2)CCN(C(=O)C2CC2)C3)c1C was read as mHTT CaM bind 0 and Pf apPOL block -1.
`O=C1Nc2ccc(Br)cc2/C1=C/c1cccs1` gave mHTT CaM bind 58* and Pf apPOL block 1.
CCOc1cc(/C=C2/C(=O)N(c3ccc(C)c(C)c3)N=C2C)cc(I)c1O was read as mHTT CaM bind 72* and Pf apPOL block -16.
`O=C1Nc2ccccc2/C1=N\N1C(=O)C2C=CC=CC2C1=O` (stereo unspecified) gave mHTT CaM bind inactive.
For O=C1C=CC(=O)C(C2=C3C(=O)N(Cc4ccccc4)CC(=O)N3CCC2)=C1 the results were mHTT CaM bind 82* and Pf apPOL block -8.
For COc1ccc(NC(=O)CN(c2ccc(Cl)cc2C)S(C)(=O)=O)c(OC)c1 the results were mHTT CaM bind 6 and Pf apPOL block -6.
Screening OC(COCC(c1ccccc1)c1ccccc1)Cn1cnc2ccccc21 (stereo unspecified) returned mHTT CaM bind 56* and Pf apPOL block -4.
`Cc1nnc(NC(=O)C(C)n2nc(C(F)(F)F)c(Cl)c2C)s1` (stereo unspecified) gave mHTT CaM bind -8.
For Cc1cc(C(=O)NC2CCCC2)c2cccc(Cl)c2n1 the results were mHTT CaM bind -1 and Pf apPOL block -5.
`O=S(=O)(Cc1ccccc1)N1CCN(c2cccc(Cl)c2)CC1` gave mHTT CaM bind 5 and Pf apPOL block -14.
